Screens as filed in PubChem.
G9a block = qHTS Assay for Inhibitors of Histone Lysine Methyltransferase G9a; Histone-lysine N-methyltransferase EHMT2 (Homo sapiens), Q96KQ7; G9a H3K9 monomethylation, AlphaScreen, 2 h; Potency, µM (doses to about 102 µM), for the others: at the highest dose activity, negative = inhibition, usual class: inhibitors; 8.8% of 350,000 active; AID 504332, 2011; also: potency is read from the fitted curve at half-maximal effect; % is scaled to controls: 0 for no effect and ±100 for the full control effect; nearly all actives have a fitted effect of over 75% in size
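AlphaScreen detection with an anti-monomethyl H3K9 antibody quantified product after a 2 h room-temperature reaction containing 500 nM biotinylated H3K9 peptide, 20 µM SAM and 20 nM enzyme, which had been preincubated 15 min with compound.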
BAZ2B inh = qHTS Assay for Inhibitors of BAZ2B. Bromodomain adjacent to zinc finger domain protein 2B (Homo sapiens), Q9UIF8. AlphaScreen BAZ2B-H3K14Ac peptide displacement. Potency, µM (series often up to 114 µM), for the others: at the top dose activity change, negative = inhibition, usual class: inhibitors. 4.4% of 360,000 active. AID 504333, 2011; also: potency is read from the fitted curve at half-maximal effect; % is scaled to controls: 0 for no effect and ±100 for the full control effect; nearly all actives have a fitted effect of over 60% in size
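BAZ2B 50 nM plus b-H3(5-23)K14Ac 50 nM, PBS pH 7.4/0.01% Tween-20, 30 min RT; compound added (max 110 uM), 30 min RT; streptavidin donor/Ni-chelate acceptor beads 10 ug/mL final, 20 min dark; AlphaScreen read.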
PLK1 PBD inh = qHTS for Inhibitors of PLK1-PDB (polo-like kinase 1 - polo-box domain): Primary Screen; Serine/threonine-protein kinase PLK1 (Homo sapiens), P53350; Plk1 PBD binding of FITC phosphopeptide, fluorescence polarization; Potency, µM, for the others: max response, negative = inhibition, actives largely listed as inhibitors; 2.8% of 360,000 active; also: potency is read from the fitted curve at half-maximal effect; series mostly up to about 57 µM; % is scaled to controls: 0 for no effect and ±100 for the full control effect; nearly all actives have a fitted effect of over 65% in size
HP1b binding inh = HTS for Inhibitors of HP1-beta Chromodomain Interactions with Methylated Histone Tails; 0.56% of 390,000 active; Potency, µM (top dose mostly 114 µM), for inactives: at the top dose activity change, negative = inhibition, most hits filed as inhibitors; AID 540317, 2011; Chromobox protein homolog 1 (Homo sapiens), P83916; AlphaScreen HP1-beta / biotin-H3K9me3 peptide binding; also: potency is read from the fitted curve at half-maximal effect; nearly all actives have a fitted effect of over 70% in size
Target sequence (P83916 whole entry, looked up): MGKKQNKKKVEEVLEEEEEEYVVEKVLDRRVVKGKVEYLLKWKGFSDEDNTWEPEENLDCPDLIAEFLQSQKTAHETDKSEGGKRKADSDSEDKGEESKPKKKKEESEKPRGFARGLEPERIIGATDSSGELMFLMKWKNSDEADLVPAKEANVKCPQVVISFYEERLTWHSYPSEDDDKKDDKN
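HP1-beta protein (50 nM final) preincubated 30 min at room temperature with biotinylated H3(1-18)K9me3 peptide (50 nM) in PBS pH 7.4, 0.01% Tween-20, then compound added for 30 min. AlphaScreen streptavidin donor/nickel chelate acceptor beads (10 ug/mL final), 30 min dark, luminescence read.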
PI5P4K alpha inh = qHTS for Inhibitors of phosphatidylinositol 5-phosphate 4-kinase (PI5P4K); PI5P4Kalpha enzyme, ADP-Glo luminescence, 60 min; hits give low values; Phosphatidylinositol 5-phosphate 4-kinase type-2 alpha (Homo sapiens), P48426; 1.2% of 330,000 active; max response, %; active = max response of -50% or lower; inconclusive = between -30% and -50%; inactive = -30% or higher; also: value at the top dose of about 77 µM; % is scaled to controls: 0 for no effect and ±100 for the full control effect
Target sequence (P48426 whole entry, looked up): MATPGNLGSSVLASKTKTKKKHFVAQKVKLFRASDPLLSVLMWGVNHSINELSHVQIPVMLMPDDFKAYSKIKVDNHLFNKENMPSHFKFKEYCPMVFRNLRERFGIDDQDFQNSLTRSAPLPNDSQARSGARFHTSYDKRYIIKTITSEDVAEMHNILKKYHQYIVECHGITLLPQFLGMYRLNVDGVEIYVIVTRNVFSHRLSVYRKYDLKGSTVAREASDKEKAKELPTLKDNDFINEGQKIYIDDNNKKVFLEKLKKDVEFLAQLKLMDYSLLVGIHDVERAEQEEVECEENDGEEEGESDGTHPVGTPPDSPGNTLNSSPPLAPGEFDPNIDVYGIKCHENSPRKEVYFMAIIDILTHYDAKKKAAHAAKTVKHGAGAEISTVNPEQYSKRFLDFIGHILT
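Compounds were pin-transferred onto PI5P4Kalpha and substrate in HEPES pH 7.4 buffer with EGTA, CHAPS and 5% DMSO. ATP (5 microM final) started the reaction, which ran 60 minutes at room temperature before ADP-Glo detection.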
JMJD2A Tudor inh = qHTS Assay for Inhibitors of JMJD2A-Tudor Domain | Lysine-specific demethylase 4A (Homo sapiens), O75164 | 4.4% of 390,000 active | Potency, µM (series often up to 114 µM), without a hit: at the top dose activity change, negative = inhibition, actives largely listed as inhibitors | AID 504339, 2011 | AlphaScreen JMJD2A-Tudor / H3K4me3 peptide binding; also: potency is read from the fitted curve at half-maximal effect; % is scaled to controls: 0 for no effect and ±100 for the full control effect; nearly all actives have a fitted effect of over 50% in size
The depositor's hits bear a star; ? = inconclusive; nt = no result given; [ ] = another dose, or the depositor's remark. Hits are enriched below; roughly 12% of the tested compounds scored in any of these assays. Unless noted, calls follow the shape of the dose curve; as a rule, active = well fitted curve in the direction sought with a large enough effect; inconclusive = small, poorly fitted or top-dose-only effect, or another doubt; inactive = no such curve, though single readings can be large; an effect the other way counts as inactive or inconclusive.

SMILES	G9a block	BAZ2B inh	PLK1 PBD inh	HP1b binding inh	PI5P4K alpha inh	JMJD2A Tudor inh
O=C(CC(=O)NN=C1CCCCCC1)NCc1cccnc1	-3%	-5%	-2%	17%	-6	-7%
Cc1c(Cc2ccccc2)sc(/N=C/c2ccc3ccccc3c2)c1C(N)=O	20µM*	8%	?	8%	-27	?
CN(C)c1ccc(NC(=O)c2cnsn2)cc1	50µM*	-20%	-12%	-6%	-7	?
COc1cccc(/C=C2\Oc3ccc(O)cc3C2=O)c1O	36%[0.501 µM]	-20%	5%	32%	-14	-23%
O=[N+]([O-])c1ccc(C(c2sc3nc(-c4ccco4)nn3c2O)N2CCC3(CC2)OCCO3)cc1 (stereo not given)	?	-26%	nt	-7%	nt	-16%
Cc1ccc(C(C[N+](=O)[O-])n2nc(C)cc2C)cc1 (stereo not given)	?	-13%	17µM*	15%	6	-24%
CCN1/C(=C/c2ccc3cccc(C)c3[n+]2CC)Sc2ccccc21	50µM*	50µM*	12%	-5%	nt	-28%
COc1ccc(-n2c(=S)[nH]c3cc(C(=O)NCCCN4CCOCC4)ccc3c2=O)cc1OC	35µM*	?	-6%	34%	-8	22µM*
CCc1c(C)sc(NC(=O)c2cc(-c3ccc(OC)c(OC)c3)on2)c1C#N	7.9µM*	3%	-13%	?	0	-6%
CC(Sc1nnc(-c2ccco2)n1C)C(=O)Nc1nccs1 (stereo not given)	-31%	-33%	-2%	21%	1	32µM*
CCCCCCc1cc2cc(-c3nnc(-c4ccccc4OC)o3)c(=O)oc2cc1O	66%[12.7 µM]	?	-26%	31%	-88*	-3%
COc1ccccc1-c1nccc(NCc2cccs2)n1	-1%[0.501 µM]	nt	nt	nt	nt	nt
CN(C)C(=O)c1ccc(S(=O)(=O)NCc2ccccc2Cl)s1	23%[59 µM]	1%	nt	34%	nt	-12%
O=[N+]([O-])C(=C1Nc2ccccc2N1)/C(Cl)=C(/Cl)Br	7.9µM*	?	30µM*	?	?	18µM*
COc1ccc(CNC(=O)c2cc3cc(S(=O)(=O)N4CCCCC4)ccc3n2C)c(OC)c1	-3%[59 µM]	-2%	nt	24%[57 µM]	nt	-7%
O=C1c2cccc3c(O)ccc(c23)C(=O)N1Cc1ccccc1	9%[2.33 µM]	5%	6µM*	50%	-63*	36%
CC(C)Oc1ccc(CNCC2(O)CCOC(C)(C)C2)cc1 (stereo not given)	8.9µM*	?	30µM*	?	-2	2.2µM*
C=C(CC)C(=O)c1ccc(OCC(=O)O)c(Cl)c1Cl	71µM*	-30%	?	18%	-19	-29%
Cc1ccc2nc(N3CCN(C(=O)C4COc5ccccc5O4)CC3)sc2c1 (stereo not given)	5%[59 µM]	-13%	nt	-14%	nt	-22%
O=C(NNS(=O)(=O)c1ccccc1[N+](=O)[O-])c1ccccc1Cl	-6%	-10%	0%	40%	0	-16%
COc1ccc(C(=O)C[n+]2cccc(C)c2)cc1	71µM*	11%	-1%	16%	-2	-17%
CCc1ccc(OCC(=O)O/N=C(\N)c2ccncc2)c(Br)c1	-102%	-5%	-14%	46%	-10	9%
CCN1CCN(C(=O)c2cc(-c3ccco3)nc3ccccc23)CC1	?	71µM*	-21%	-3%	-19	-35%
COc1ccc(NCC(O)Cn2c(C)c(C)c3ccccc32)cc1 (stereo not given)	nt	40µM*	0%	40µM*	-2	?
CCCCCCCC(O)CC(CC1CCCCC1)C(=O)NN (stereo not given)	11%[59 µM]	18%	1%	75%	17	9%
SMILES	G9a block	BAZ2B inh	PLK1 PBD inh	HP1b binding inh	PI5P4K alpha inh	JMJD2A Tudor inh
O=S(=O)(NC(=S)NC1CCCCC1)c1cccs1	20µM*	-25%	?	0%	?	-13%
O=C1C[C@H](c2ccc3ccccc3c2)N1S(=O)(=O)c1ccccc1[N+](=O)[O-]	nt	nt	nt	39%	nt	-28%
CCOc1ccc(N=C(C)c2ccccc2O)cc1	?	-35%	-1%	24%	3	-16%
CC(=O)N1c2ccc(S(=O)(=O)NCCC(=O)NCc3ccc(F)cc3)cc2CC1C (stereo not given)	-6%[59 µM]	-11%	30µM*	16%	-10	?
Cc1cc(N2CCOCC2)ccc1/C=C\[N+](=O)[O-]	6.3µM*	?	13µM*	-9%	4	-14%
COc1cccc(-n2nnnc2SCC(=O)NCc2ccco2)c1	?	-12%	-7%	11%	-15	-13%
Cc1cc2nc3c(=O)n(C)c(=O)n(C)c3nc2cc1N=CN(C)C	16µM*	3%	nt	16%	nt	-12%
CCc1ccc(C(=O)c2cn(CC(=O)Nc3ccc4c(c3)OCO4)c3ccc(Cl)cc3c2=O)cc1	-3%[59 µM]	-27%	nt	15%	nt	-13%
CCOc1ccc(CN(C)c2nc(-c3cccnc3)nc3ccccc23)cc1OC	?	35µM*	-12%	1%	4	?
O=C(NCCSc1c[nH]c2ccccc12)c1ccco1	71µM*	3%	-4%	35%	-2	-4%
CC1=C(C(=O)Nc2ccc(C)cc2C)C(c2cccs2)n2nc(SCc3ccccc3Cl)nc2N1 (stereo not given)	-6%[59 µM]	1%	nt	33%	nt	-3%
COC(=O)c1c(-c2cccs2)csc1NC(=O)c1ccc(C(C)(C)C)cc1	1.8µM*	-11%	nt	-13%	nt	?
CCOc1ccc(N2CC(C(=O)Nc3ccc(S(=O)(=O)N4CCCCC4)cc3)CC2=O)cc1 (stereo not given)	40µM*	7%	4%	8%	-6	-24%
Cc1cc2c(c(=O)n1Cc1ccccc1)C1O[C@](c3ccsc3)(Cc3cc(C#N)ccc31)O2	17%[2.33 µM]	-37%[22.9 µM]	nt	nt	nt	nt
COc1ccc(C2C(C(C)=O)=C(O)C(=O)N2CCN(C)C)cc1OC (stereo not given)	50µM*	-11%	nt	nt	nt	nt
CN(Cc1ccco1)C(=O)CSc1nn2c(=O)c(C(C)(C)C)nnc2s1	nt	nt	-23%	13%	-10	-27%
CC1=CS(=O)(=O)CC1Sc1nc2ccccc2[nH]1 (stereo not given)	79µM*	-6%	-8%	24%	-10	-35%
CCOC(=O)N1CCN(C(=O)C[C@@H]2C[C@@]3(C(=O)OCC)CCCC=C3N(Cc3ccco3)C2=O)CC1	nt	nt	-16%	nt	0	nt
Cc1ccc(N2CCN(C(=S)c3ccc(N(C)C)cc3)CC2)cc1	5µM*	13µM*	17µM*	?	nt	32µM*
